The list is not random: actives were taken first. Their share in the collection is about 3.1%.
HIF-2a block – inhibitors of HIF-2a | 786-0 RCC cells HIF-2a reporter, luciferase luminescence, overnight | inhibition, % at 18.8 µM | 360,000 tested, 0.72% active;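 active means inhibition of the luminescence signal of 40% or more relative to plate controls, in a single-dose primary screen at 18.75 µM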
CF NFkB inh – inhibitors of cystic fibrosis induced NF-kB; KKLEB NF-kB-GFP reporter, PAF-induced, GFP fluorescence overnight; inhibition, % at 5 µM; 360,000 tested, 0.86% active;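 active means at least 50% inhibition at 5 µM, scaled per plate between neutral and stimulator controls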;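 further: PAF is a Pseudomonas aeruginosa culture filtrate used as stimulus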
TRAIL sens C8 – sensitizes caspase-8 expressing cells to TRAIL; NB7+C8 cells + TRAIL, ATPlite viability luminescence; inhibition (viability loss, TRAIL sensitization), % at 10 µM; 360,000 tested, 1% active;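 active means compounds causing at least 50% loss of cell viability in the single-dose screen, relative to plate controls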
KKLEB tox – counter-screen for CF NF-kB inhibitors: cytotoxicity. KKLEB CF airway cells viability, ATPlite luminescence, overnight; active compounds read low; cells stimulated with P. aeruginosa culture filtrate. activity change (cytotoxicity), % at 5 µM. 360,000 tested, 0.36% active. AID 602141;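 active means corrected activity change at or below -50% at 5 µM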
Peg3 prom inh – Peg3 promoter activity inhibition | HeLa PEG-Prom luciferase reporter, luminescence, overnight | inhibition, % at 20 µM | 360,000 tested, 1.7% active;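 active means inhibition of at least 50% at 20 µM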
PPC-1+TRAIL kill – compounds killing PPC-1 cancer cells with TRAIL present (potentiator screen, no TRAIL-free arm); 220,000 tested, 0.41% active; AID 1443; PPC-1 cells + TRAIL, ATPLite viability luminescence; cell killing (% activity), % at 4 µM or 5 µM;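 active means cell killing above 50% in the first pass at 4 µM, then a duplicate retest at 5 µM averaging 50% or more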
CF NFkB conf – CF NF-kB inhibition confirmation, single concentration | shares compounds with CF NFkB inh | KKLEB CF airway cells, PAF-induced NF-kB-GFP fluorescence, overnight | AID 602472 | inhibition, % at 5 µM | 1,300 tested, 64% active; in the data active means inhibition above about 40%;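 further: stimulus PAF is a Pseudomonas aeruginosa filtrate and not platelet activating factor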
Each line names hits and unclear results; the compound was inactive in the other large screens (follow-up assays come after a bar, where shown).

COc1ccc(S(=O)(=O)Nc2cccc(S(=O)(=O)N3CCCCCC3)c2)cc1	none
FC(F)Sc1ccc(NC(=S)NCC2CCCCC2)cc1	CF NFkB inh 50 | CF NFkB conf 61
OCCCNc1ncnc2scc(-c3ccc(Cl)cc3)c12	CF NFkB inh 63 (no result: PPC-1+TRAIL kill) | CF NFkB conf 81
CCCCC(CC)COC(=O)CCCCC(=O)OCC(CC)CCCC (configuration not stated)	none (no result: PPC-1+TRAIL kill)
CC1(C)Cc2c(c(N3CCOCC3)nc3sc4c(N5CCOCC5)nnnc4c23)CS1	none (no result: HIF-2a block, CF NFkB inh, TRAIL sens C8, KKLEB tox, Peg3 prom inh)
Cc1ccc(S(=O)(=O)c2ccc(C)cc2)cc1	none
Nc1ncc(S(=O)(=O)c2ccc([N+](=O)[O-])cc2)s1	none (no result: PPC-1+TRAIL kill)
O=Nc1c(O)n(Cc2c(Cl)cccc2Cl)c2ccccc12	CF NFkB inh 56 | CF NFkB conf 67
CCN(C[C@H]1N[C@@](Cc2ccccc2)(C(=O)OC)[C@H]2C(=O)N(Cc3ccccc3)C(=O)[C@@H]12)C(=O)Nc1ccc(C(F)(F)F)cc1	CF NFkB inh 51 (no result: PPC-1+TRAIL kill) | CF NFkB conf inactive
Cc1ccc(C(=O)c2cc([N+](=O)[O-])ccc2N2CCCCC2)c(C)c1	CF NFkB inh 63 | CF NFkB conf 83
Cc1cccc(NC(=S)N2CCC(NC(=O)c3cccc(F)c3)CC2)c1	none (no result: PPC-1+TRAIL kill)
Oc1ccc(C[C@H]2CNC(=S)N2CC2CCCN2C[C@H](Cc2ccc(O)cc2)N2C[C@H](Cc3ccc(O)cc3)N(CC3CCCCCC3)C2=S)cc1 (some centres not stated)	CF NFkB inh 62.0, Peg3 prom inh 54.3 (no result: PPC-1+TRAIL kill) | CF NFkB conf inactive
O=c1cc(-c2ccc(Cl)cc2)[nH]c2ccccc12	none (no result: HIF-2a block, CF NFkB inh, TRAIL sens C8, KKLEB tox, Peg3 prom inh)
Cn1c(Oc2ccc(Cl)cc2)c(C=O)c2ccccc21	CF NFkB inh 50.9 | CF NFkB conf 70.2
O=C(NCCc1ccccc1)c1coc(=O)c(Br)c1	CF NFkB inh 69, Peg3 prom inh 107 (no result: PPC-1+TRAIL kill) | CF NFkB conf 76
O=C1[C@H](Cc2ccccc2)NCCCC[C@H](c2ccc(Cl)cc2)N1Cc1ccccc1	CF NFkB inh 59 (no result: PPC-1+TRAIL kill) | CF NFkB conf inactive
Cc1nc2sc(C(N)=O)c(N)c2c(C)c1CC(=O)c1ccccc1	CF NFkB inh 59 (no result: PPC-1+TRAIL kill) | CF NFkB conf 75
COc1nc(=O)n(C2C=CC(=O)O2)cc1F (configuration not stated)	CF NFkB inh 87 (no result: PPC-1+TRAIL kill) | CF NFkB conf inactive
Cc1ccc(NC(=O)c2ccccc2NS(=O)(=O)c2ccc(Cl)s2)cc1S(=O)(=O)N1CCOCC1	CF NFkB inh 57 | CF NFkB conf 80
CC(=O)C1CCC2C3CCC4=CC(=O)C=CC4(C)C3C(=O)CC12C (configuration not stated)	none (no result: PPC-1+TRAIL kill)
CSc1ccccc1-c1nnc(-c2ccccc2)o1	none
Cc1ccc(OCC(=O)Nc2ccon2)c([N+](=O)[O-])c1	none (no result: PPC-1+TRAIL kill)
Cc1ccc2c(c1)C(=O)C(=O)N2Cc1ccc(Br)cc1	CF NFkB inh 62 (no result: PPC-1+TRAIL kill) | CF NFkB conf 81
O=C1C=C(NC2=CC3OC(c4ccccc4)OCC3OC2=O)CCC1 (configuration not stated)	CF NFkB inh 71 | CF NFkB conf 47
Fc1ccc(-n2cc(-c3ccccc3)c3c(N4CCOCC4)ncnc32)cc1	CF NFkB inh 86, Peg3 prom inh 54 | CF NFkB conf 104
CCOc1ccccc1CNn1cnnc1SCC(=O)NC(C)(C)C	none (no result: PPC-1+TRAIL kill)
CCCCc1nc(Cl)c(C#N)c2c1CSC(C)(C)C2	none
CCC(Oc1ccccc1)C(=O)Nc1ncc([N+](=O)[O-])s1 (configuration not stated)	CF NFkB inh 50 | CF NFkB conf 46
COC(=O)N1C(=O)[C@@](Cc2ccccc2)(c2ccccc2)N1C(=O)OC	CF NFkB inh 57 (no result: PPC-1+TRAIL kill) | CF NFkB conf 55
COc1ccc(-c2csc3ncnc(Cl)c23)cc1	none
COc1ccc(CNC(=O)C[C@H]2C[C@H](C(=O)N3CCCCC3)[C@@]3(CCc4ccccc4)c4[nH]c5ccc(Cl)cc5c4CCN3C2=O)cc1OC	CF NFkB inh 51 (no result: PPC-1+TRAIL kill) | CF NFkB conf inactive
COc1ccc(NC(=O)O[C@@H](C)[C@@H]2CN3CCc4c([nH]c5ccc(-c6ccc(OC)cc6)cc45)[C@@H]3C[C@@H]2N(C)C(=O)Nc2ccc(OC)cc2)cc1	none (no result: PPC-1+TRAIL kill)
CCCCNC(=O)C1(C)CCN1C(=O)c1cccnc1Oc1ccccc1 (configuration not stated)	none (no result: PPC-1+TRAIL kill)
COc1ccc(Cc2c(-c3ccc(C)cc3)nc3cc(C)c(Br)c(C)n23)c(C)c1	none (no result: PPC-1+TRAIL kill)
CCOC(=O)N1CCc2c(sc(NC(=O)CN3CCOCC3)c2C(=O)Nc2ccccc2)C1	CF NFkB inh 57 | CF NFkB conf inactive
CCN(CC)c1ncnc2ccc(Br)cc12	CF NFkB inh 71 | CF NFkB conf 40
O=C(N/N=C/c1ccccc1Cl)c1[nH]c2ccc(Br)cc2c1-c1ccccc1	CF NFkB inh 63 | CF NFkB conf 76
COc1cc(/C=N/NC(=O)c2nnn(-c3nonc3N)c2C(C)C)ccc1OCc1ccccc1	none (no result: PPC-1+TRAIL kill)
CC(C)(C)OC(=O)Nc1ccccc1-n1nnnc1C(C(=O)c1ccc(F)cc1)N1CCN(c2ccccn2)CC1 (configuration not stated)	none (no result: CF NFkB inh, KKLEB tox, Peg3 prom inh, PPC-1+TRAIL kill)
CC(C)CC(=O)NC(c1cccs1)c1ccc2cccnc2c1O (configuration not stated)	none (no result: PPC-1+TRAIL kill)
O=C1N(c2ccccc2C(F)(F)F)O[C@@]1(c1ccccc1)C1CCCCC1	CF NFkB inh 65, Peg3 prom inh 57 (no result: PPC-1+TRAIL kill) | CF NFkB conf 60
Cc1ccc(C)c(CC(=O)N2CCCCC2c2cc(C(=O)Nc3cccc(C#N)c3)no2)c1 (configuration not stated)	none (no result: PPC-1+TRAIL kill)
CC1CCCN(S(=O)(=O)c2cccc(C(=O)OCC(=O)N(C)Cc3c(F)cccc3Cl)c2)C1 (configuration not stated)	none (no result: PPC-1+TRAIL kill)
COCCn1ccc2c(OCC(=O)Nc3cccc(NC(C)=O)c3)cccc2c1=O	none (no result: PPC-1+TRAIL kill)
COC(=O)c1ccc(-c2ccc(OC)c([C@H]3[C@H]4C=CC[C@@H](C)[C@@H]4C(=O)N3Cc3ccccc3)c2)cc1	CF NFkB inh 66 | CF NFkB conf 53
COc1cc(/C=C/CNC[C@H]2O[C@@H](n3cc(C)c(=O)[nH]c3=O)C[C@@H]2O)ccc1O	none (no result: PPC-1+TRAIL kill)
CC(C)COC(=O)c1cccc2c1-c1ccccc1/C2=N\O	none
COc1ccccc1NS(=O)(=O)c1cccc(-n2c(O)c(C=Nc3ccccc3C(=O)O)c3ccccc3c2=O)c1	CF NFkB inh 86 | CF NFkB conf 93
O=C(Nc1ccc2c(c1)OCO2)c1cc(-c2ccc(O)cc2)on1	CF NFkB inh 52 (no result: PPC-1+TRAIL kill) | CF NFkB conf inactive
COc1ccc(NC(=O)c2cc(-c3ccc(F)cc3OC)n[nH]2)c(C)c1	none (no result: PPC-1+TRAIL kill)
COC(=O)Cc1[nH]n(-c2ccccc2)c(=O)c1C(C)=Nc1ccccc1	none
